Assays:
[1] = biological target: T1, Serine/threonine-protein kinase D2 (Homo sapiens) (UniProt Q9BZL6); conditions: at 1 µM;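 further: mean value of PRKD2 inhibition, from the GSK PKIS screening panel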
T1 sequence (whole entry): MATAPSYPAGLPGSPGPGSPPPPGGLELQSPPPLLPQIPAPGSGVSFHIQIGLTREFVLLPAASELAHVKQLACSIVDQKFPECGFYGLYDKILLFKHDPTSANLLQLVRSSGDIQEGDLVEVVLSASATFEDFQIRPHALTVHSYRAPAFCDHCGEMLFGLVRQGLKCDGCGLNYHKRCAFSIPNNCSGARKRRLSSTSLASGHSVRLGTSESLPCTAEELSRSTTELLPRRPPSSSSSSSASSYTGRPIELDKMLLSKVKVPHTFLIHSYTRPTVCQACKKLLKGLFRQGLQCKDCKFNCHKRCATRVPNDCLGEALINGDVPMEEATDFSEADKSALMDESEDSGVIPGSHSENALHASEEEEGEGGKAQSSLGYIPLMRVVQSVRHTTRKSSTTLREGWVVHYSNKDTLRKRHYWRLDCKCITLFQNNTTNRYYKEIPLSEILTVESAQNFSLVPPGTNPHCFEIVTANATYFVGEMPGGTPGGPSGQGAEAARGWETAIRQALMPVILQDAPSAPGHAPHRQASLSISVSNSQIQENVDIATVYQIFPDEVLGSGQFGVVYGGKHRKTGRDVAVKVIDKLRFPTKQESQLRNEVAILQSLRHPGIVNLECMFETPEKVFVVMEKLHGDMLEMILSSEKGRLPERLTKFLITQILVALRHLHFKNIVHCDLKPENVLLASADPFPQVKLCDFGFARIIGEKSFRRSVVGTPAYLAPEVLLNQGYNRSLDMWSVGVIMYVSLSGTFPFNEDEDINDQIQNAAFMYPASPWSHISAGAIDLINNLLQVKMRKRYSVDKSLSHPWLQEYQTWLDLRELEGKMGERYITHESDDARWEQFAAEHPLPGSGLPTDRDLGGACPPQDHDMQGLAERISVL

[2] = biological target: T2, Serine/threonine-protein kinase D3 (Homo sapiens) (UniProt O94806); conditions: at 0.1 µM
T2 sequence (whole entry): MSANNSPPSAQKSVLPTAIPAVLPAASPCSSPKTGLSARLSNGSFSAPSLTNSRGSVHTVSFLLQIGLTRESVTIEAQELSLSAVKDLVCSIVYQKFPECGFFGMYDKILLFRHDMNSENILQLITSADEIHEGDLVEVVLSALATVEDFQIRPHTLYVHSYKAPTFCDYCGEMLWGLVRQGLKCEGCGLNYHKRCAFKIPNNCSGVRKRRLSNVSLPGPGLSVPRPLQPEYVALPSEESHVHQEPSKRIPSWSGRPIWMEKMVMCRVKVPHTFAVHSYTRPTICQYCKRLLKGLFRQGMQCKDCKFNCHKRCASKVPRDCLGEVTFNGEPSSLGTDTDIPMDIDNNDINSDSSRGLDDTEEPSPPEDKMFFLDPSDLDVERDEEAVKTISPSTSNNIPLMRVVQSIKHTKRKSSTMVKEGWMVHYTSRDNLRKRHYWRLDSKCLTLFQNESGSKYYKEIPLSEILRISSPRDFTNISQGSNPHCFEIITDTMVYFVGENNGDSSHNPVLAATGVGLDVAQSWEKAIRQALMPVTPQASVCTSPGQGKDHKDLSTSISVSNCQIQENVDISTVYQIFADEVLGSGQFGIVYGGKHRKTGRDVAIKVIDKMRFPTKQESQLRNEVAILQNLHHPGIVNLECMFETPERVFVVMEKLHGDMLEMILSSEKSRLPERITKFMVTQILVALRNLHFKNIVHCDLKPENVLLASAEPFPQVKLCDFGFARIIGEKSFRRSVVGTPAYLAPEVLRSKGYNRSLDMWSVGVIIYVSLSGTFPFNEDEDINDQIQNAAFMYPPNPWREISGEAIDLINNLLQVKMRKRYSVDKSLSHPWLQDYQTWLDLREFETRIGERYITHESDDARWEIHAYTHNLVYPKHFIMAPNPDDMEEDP

[3] = biological target: T2, Serine/threonine-protein kinase D3 (Homo sapiens); conditions: at 1 µM
[4] = biological target: T3, cGMP-dependent protein kinase 1 (Homo sapiens) (UniProt Q13976); conditions: at 0.1 µM
T3 sequence (whole entry): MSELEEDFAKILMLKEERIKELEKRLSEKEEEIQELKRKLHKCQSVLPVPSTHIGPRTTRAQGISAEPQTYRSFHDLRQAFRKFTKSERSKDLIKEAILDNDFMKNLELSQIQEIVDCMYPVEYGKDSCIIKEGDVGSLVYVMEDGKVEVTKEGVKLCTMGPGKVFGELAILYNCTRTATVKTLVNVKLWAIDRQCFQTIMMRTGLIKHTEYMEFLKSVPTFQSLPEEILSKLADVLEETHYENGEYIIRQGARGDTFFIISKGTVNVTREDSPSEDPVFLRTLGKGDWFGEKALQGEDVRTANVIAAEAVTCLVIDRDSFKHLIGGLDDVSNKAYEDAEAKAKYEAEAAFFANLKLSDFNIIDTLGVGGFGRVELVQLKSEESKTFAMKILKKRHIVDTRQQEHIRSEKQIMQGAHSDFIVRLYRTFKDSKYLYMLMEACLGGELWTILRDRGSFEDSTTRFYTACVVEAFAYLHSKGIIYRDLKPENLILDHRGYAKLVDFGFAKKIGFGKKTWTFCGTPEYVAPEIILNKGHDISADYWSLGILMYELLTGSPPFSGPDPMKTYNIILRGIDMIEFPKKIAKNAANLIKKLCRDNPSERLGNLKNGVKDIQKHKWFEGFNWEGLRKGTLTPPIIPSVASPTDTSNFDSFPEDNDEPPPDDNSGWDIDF

[5] = biological target: T3, cGMP-dependent protein kinase 1 (Homo sapiens); conditions: at 1 µM
[6] = biological target: T4, cGMP-dependent protein kinase 2 (Homo sapiens) (UniProt Q13237); conditions: at 0.1 µM
T4 sequence (whole entry): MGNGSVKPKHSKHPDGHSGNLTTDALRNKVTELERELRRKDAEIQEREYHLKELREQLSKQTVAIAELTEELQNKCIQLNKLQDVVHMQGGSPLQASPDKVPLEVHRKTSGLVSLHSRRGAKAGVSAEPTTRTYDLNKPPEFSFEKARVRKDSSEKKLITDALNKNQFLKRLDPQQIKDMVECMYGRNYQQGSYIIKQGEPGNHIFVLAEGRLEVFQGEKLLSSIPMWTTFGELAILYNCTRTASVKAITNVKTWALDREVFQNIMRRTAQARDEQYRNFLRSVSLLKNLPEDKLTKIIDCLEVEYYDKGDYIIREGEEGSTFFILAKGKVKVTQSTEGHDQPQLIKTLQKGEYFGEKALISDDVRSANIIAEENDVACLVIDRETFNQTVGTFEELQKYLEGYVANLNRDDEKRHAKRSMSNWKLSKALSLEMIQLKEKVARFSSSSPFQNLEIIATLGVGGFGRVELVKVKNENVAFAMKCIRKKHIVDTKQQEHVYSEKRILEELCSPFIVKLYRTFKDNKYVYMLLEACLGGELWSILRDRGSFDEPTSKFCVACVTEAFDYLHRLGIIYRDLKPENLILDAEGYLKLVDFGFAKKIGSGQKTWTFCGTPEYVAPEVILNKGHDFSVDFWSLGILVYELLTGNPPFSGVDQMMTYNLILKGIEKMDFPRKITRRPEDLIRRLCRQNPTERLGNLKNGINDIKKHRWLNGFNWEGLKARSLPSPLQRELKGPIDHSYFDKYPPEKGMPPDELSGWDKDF

[7] = biological target: T4, cGMP-dependent protein kinase 2 (Homo sapiens); conditions: at 1 µM
[8] = biological target: T5, cAMP-dependent protein kinase catalytic subunit PRKX (Homo sapiens) (UniProt P51817); conditions: at 0.1 µM
T5 sequence (whole entry): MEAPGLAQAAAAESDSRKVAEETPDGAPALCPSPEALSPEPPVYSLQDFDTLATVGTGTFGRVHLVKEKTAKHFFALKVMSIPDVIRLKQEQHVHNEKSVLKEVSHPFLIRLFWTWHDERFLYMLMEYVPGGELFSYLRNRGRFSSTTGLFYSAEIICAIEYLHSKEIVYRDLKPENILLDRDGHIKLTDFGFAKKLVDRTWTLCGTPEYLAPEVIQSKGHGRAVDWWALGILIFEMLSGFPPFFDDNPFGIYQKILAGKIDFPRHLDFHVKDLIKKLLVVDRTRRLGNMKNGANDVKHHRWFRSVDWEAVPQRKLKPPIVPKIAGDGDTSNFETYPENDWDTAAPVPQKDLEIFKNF

[9] = biological target: T5, cAMP-dependent protein kinase catalytic subunit PRKX (Homo sapiens); conditions: at 1 µM
[10] = biological target: Rho-associated protein kinase 1 (Homo sapiens) (UniProt Q13464); conditions: at 0.1 µM
[11] = biological target: Rho-associated protein kinase 1 (Homo sapiens) (UniProt Q13464); conditions: at 1 µM
[12] = biological target: Rho-associated protein kinase 2 (Homo sapiens) (UniProt O75116); conditions: at 0.1 µM
[13] = biological target: Rho-associated protein kinase 2 (Homo sapiens) (UniProt O75116); conditions: at 1 µM
[14] = biological target: Ribosomal protein S6 kinase alpha-1 (Homo sapiens) (UniProt Q15418); conditions: at 0.1 µM
[15] = biological target: Ribosomal protein S6 kinase alpha-1 (Homo sapiens) (UniProt Q15418); conditions: at 1 µM
[16] = biological target: Ribosomal protein S6 kinase alpha-3 (Homo sapiens) (UniProt P51812); conditions: at 0.1 µM
[17] = biological target: Ribosomal protein S6 kinase alpha-3 (Homo sapiens) (UniProt P51812); conditions: at 1 µM
[18] = biological target: Ribosomal protein S6 kinase alpha-2 (Homo sapiens) (UniProt Q15349); conditions: at 0.1 µM
[19] = biological target: Ribosomal protein S6 kinase alpha-2 (Homo sapiens) (UniProt Q15349); conditions: at 1 µM
[20] = biological target: Ribosomal protein S6 kinase alpha-6 (Homo sapiens) (UniProt Q9UK32); conditions: at 0.1 µM;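 further: reported value is the mean inhibition of RSK4, from the GSK PKIS kinase inhibitor screen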

Sequence of Ribosomal protein S6 kinase alpha-2 (Homo sapiens) (Q15349 whole entry): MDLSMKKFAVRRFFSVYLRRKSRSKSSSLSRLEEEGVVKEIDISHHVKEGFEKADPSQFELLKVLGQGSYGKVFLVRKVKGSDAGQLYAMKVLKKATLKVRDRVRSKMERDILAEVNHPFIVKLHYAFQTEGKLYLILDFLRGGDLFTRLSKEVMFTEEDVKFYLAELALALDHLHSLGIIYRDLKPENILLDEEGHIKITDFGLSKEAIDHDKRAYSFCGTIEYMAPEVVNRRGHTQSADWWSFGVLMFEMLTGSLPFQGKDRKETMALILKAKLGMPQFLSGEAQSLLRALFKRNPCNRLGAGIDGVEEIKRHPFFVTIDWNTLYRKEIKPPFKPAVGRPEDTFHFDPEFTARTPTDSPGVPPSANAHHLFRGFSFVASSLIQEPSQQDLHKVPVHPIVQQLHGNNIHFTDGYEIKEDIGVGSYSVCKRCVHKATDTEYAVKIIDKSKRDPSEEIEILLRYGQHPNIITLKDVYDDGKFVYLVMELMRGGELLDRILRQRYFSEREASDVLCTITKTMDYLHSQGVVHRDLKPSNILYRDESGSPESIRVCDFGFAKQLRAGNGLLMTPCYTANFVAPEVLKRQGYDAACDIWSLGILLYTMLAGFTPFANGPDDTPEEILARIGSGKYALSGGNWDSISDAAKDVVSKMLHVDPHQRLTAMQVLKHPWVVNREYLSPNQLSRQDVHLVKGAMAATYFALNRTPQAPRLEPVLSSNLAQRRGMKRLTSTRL
Sequence of Rho-associated protein kinase 2 (Homo sapiens) (O75116 whole entry, looked up): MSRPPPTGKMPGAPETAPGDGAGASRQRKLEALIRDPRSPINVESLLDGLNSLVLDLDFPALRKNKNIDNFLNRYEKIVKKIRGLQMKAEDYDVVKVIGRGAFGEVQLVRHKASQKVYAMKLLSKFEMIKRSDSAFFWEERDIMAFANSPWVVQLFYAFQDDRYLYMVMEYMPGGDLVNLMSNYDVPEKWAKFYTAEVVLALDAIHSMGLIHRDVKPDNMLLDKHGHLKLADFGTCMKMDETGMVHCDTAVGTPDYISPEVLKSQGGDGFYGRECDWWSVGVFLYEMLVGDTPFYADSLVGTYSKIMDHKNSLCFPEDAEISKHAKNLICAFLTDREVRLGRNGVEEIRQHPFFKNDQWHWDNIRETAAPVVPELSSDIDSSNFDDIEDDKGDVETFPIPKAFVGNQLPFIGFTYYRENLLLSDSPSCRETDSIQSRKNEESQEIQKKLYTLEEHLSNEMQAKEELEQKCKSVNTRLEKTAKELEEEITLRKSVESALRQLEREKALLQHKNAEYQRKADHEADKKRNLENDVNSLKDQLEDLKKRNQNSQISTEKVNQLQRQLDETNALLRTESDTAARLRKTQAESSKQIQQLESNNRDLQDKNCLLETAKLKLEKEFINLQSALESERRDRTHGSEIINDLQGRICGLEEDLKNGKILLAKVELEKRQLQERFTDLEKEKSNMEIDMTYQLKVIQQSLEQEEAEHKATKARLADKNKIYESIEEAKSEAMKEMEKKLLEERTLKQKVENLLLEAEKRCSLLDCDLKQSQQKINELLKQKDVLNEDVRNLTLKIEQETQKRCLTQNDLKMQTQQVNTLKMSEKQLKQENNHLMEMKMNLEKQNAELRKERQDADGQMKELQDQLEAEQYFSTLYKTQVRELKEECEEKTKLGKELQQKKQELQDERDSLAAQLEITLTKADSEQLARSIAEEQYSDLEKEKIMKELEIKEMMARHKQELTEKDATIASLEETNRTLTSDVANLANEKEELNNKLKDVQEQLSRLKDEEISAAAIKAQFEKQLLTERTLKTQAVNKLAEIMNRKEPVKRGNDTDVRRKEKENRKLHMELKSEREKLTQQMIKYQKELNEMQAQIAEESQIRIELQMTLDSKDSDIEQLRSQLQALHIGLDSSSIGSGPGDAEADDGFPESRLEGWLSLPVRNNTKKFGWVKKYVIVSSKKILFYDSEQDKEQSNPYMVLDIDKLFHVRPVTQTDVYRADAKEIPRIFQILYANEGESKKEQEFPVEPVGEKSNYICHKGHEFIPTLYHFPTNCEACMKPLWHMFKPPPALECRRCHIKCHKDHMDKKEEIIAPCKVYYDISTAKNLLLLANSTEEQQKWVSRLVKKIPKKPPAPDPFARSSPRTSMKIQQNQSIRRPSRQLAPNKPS
Sequence of Ribosomal protein S6 kinase alpha-3 (Homo sapiens) (P51812 whole entry): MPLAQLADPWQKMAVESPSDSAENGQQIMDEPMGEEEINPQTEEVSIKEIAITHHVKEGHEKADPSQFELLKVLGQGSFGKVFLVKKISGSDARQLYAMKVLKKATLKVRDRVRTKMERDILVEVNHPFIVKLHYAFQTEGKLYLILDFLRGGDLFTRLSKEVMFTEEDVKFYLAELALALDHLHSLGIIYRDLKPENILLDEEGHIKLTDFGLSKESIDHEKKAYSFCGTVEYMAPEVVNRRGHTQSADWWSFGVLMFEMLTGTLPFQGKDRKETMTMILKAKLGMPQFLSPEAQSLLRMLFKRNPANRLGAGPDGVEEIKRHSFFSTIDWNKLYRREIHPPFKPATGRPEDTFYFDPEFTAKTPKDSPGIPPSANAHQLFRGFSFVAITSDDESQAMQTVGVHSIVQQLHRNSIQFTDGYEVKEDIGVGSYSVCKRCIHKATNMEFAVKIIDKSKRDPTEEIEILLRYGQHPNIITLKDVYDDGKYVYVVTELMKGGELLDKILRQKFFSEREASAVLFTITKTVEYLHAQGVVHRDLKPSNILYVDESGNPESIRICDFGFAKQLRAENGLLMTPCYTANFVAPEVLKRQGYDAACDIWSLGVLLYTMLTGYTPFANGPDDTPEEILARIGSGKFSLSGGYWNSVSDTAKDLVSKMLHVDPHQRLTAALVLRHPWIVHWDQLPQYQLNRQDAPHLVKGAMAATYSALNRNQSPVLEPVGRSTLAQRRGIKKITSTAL
Sequence of Rho-associated protein kinase 1 (Homo sapiens) (Q13464 2-1354 limits assumed): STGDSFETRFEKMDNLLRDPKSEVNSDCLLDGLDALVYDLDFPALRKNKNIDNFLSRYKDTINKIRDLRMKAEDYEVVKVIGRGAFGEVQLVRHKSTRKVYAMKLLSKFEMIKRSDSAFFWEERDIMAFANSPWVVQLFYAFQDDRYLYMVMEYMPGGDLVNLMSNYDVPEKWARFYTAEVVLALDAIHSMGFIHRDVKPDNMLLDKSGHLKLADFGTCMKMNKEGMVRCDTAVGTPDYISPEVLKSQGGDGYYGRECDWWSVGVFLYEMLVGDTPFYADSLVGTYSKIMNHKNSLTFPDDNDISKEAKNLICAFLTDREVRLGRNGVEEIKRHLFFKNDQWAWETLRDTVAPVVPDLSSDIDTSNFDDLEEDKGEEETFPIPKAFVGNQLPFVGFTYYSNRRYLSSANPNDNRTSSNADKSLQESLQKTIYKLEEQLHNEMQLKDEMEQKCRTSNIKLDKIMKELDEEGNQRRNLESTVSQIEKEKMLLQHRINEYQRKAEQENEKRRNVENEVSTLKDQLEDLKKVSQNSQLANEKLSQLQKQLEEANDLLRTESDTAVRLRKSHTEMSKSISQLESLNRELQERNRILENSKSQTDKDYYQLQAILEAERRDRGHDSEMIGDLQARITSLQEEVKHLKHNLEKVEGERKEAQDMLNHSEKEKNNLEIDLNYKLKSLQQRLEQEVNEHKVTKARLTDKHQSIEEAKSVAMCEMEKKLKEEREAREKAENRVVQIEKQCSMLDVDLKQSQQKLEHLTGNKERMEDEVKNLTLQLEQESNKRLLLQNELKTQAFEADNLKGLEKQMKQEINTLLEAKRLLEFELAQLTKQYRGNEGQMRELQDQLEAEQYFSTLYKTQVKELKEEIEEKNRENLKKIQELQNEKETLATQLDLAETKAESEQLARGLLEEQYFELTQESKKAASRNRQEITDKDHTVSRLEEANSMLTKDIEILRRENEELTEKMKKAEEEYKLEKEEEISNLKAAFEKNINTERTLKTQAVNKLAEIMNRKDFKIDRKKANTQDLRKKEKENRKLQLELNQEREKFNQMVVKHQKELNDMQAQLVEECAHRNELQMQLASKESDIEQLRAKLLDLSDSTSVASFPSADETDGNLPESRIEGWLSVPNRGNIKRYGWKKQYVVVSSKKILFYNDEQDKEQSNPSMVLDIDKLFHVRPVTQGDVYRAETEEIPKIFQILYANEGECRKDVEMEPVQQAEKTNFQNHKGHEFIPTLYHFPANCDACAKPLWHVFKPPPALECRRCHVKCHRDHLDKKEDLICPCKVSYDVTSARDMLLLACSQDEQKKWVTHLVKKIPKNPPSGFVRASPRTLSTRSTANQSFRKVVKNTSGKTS
Sequence of Ribosomal protein S6 kinase alpha-1 (Homo sapiens) (Q15418 whole entry): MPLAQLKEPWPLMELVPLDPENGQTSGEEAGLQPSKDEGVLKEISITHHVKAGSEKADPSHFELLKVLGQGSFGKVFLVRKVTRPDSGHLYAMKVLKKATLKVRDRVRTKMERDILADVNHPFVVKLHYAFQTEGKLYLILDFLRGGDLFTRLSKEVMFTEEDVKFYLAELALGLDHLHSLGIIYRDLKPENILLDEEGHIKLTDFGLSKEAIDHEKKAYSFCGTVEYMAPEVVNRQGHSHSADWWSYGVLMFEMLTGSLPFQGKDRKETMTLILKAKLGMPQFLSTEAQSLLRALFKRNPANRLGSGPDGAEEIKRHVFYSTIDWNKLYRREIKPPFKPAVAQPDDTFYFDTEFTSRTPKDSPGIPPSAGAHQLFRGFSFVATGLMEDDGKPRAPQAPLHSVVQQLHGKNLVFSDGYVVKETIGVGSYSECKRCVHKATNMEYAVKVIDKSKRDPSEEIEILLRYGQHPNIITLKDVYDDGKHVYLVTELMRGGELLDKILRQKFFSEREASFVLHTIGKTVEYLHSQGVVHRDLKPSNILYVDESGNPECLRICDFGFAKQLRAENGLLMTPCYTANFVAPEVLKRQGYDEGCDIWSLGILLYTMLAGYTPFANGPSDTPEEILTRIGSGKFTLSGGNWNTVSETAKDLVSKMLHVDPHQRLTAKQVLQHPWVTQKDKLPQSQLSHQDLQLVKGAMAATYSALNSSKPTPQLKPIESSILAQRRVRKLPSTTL

| SMILES | inhibition [1] [%] | inhibition [2] [%] | inhibition [3] [%] | inhibition [4] [%] | inhibition [5] [%] | inhibition [6] [%] | inhibition [7] [%] | inhibition [8] [%] | inhibition [9] [%] | inhibition [10] [%] | inhibition [11] [%] | inhibition [12] [%] | inhibition [13] [%] | inhibition [14] [%] | inhibition [15] [%] | inhibition [16] [%] | inhibition [17] [%] | inhibition [18] [%] | inhibition [19] [%] | inhibition [20] [%] |
| --- | --- | --- | --- | --- | --- | --- | --- | --- | --- | --- | --- | --- | --- | --- | --- | --- | --- | --- | --- | --- |
| CS(=O)(=O)Nc1cccc(-c2ccc3c(NC(=O)C4CC4)n[nH]c3c2)c1 | 3.59 | 1.24 | 2.48 | -0.41 | 1.73 | 1.34 | 2.16 | 0.39 | -0.61 | 0.24 | 0.09 | 0.82 | -0.9 | -0.15 | -0.83 | 1.31 | 1.41 | 1.1 | 2.19 | 1.24 |
| Cc1ccc(NC(=O)CC2CC2)cc1-c1ccc(C(=O)NCC2CC2)cc1 | 3.78 | 3.15 | 3.66 | 2.45 | 1.88 | 1.38 | 2.64 | 1.92 | 2.19 | 1 | 2.07 | 3.27 | 5.25 | 1.91 | 2.35 | 0.73 | 1.14 | 1.88 | 2.04 | 1.16 |
| COc1cccc(-n2ncc3c(N/N=C/c4ccc(S(C)(=O)=O)cc4)ncnc32)c1 | -2.8 | -6.98 | -2.38 | 1.11 | 1.69 | 1.59 | 1.79 | 1.68 | 1.61 | 0.21 | 1.16 | 1.71 | 1.85 | 1.45 | 0.53 | 1.53 | 0.98 | 1.87 | 4.48 | 0.99 |
| NS(=O)(=O)c1ccc(N/N=C2\C(=O)Nc3ccc(Cl)cc32)cc1 | 5.28 | 3.58 | 5.68 | 2.65 | 6.01 | 3.85 | 5.8 | 4.2 | 7.86 | 0.31 | 2.29 | 3.76 | 10.6 | 1.95 | 4.81 | 1.84 | 3.95 | 1.83 | 2.94 | 0.98 |

— ChEMBL document CHEMBL1961873, “Compounds: GSK PKIS; Assays: Nanosyn kinase panel” (2012)
